# Experimental data published in PubChem BioAssay.
# “And” between values parts separate entries of the source, which are not always exact repeats. Equal entries are not always repeated. The source made the active and inactive calls.
# Columns and labels:
# [1] = tested on: Plasmodium falciparum Sir2 (PF13_0152, Sir2A); assay: Plasmodium falciparum Sir2A binding compounds – biochemical, small-molecule microarray, 635 nm fluorescence, primary screen (AID 1098); conditions: fluorescence 635 nm, higher = more signal;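 note: score merges spot fluorescence intensity with its signal-to-noise ratio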
# [2] = probe aDKK1 binding to arrayed compounds – biochemical, biotinylated probe, 635/667 nm fluorescence, primary screen (AID 1099); conditions: small-molecule microarray, higher = more signal;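 note: score merges 667nm spot fluorescence with signal to noise across triplicate slides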
# [3] = probe aCHRDL2 binding to arrayed compounds – biochemical, biotinylated probe, 635/667 nm fluorescence, primary screen (AID 1100); conditions: small-molecule microarray, higher = more signal
# [4] = change in splice reporter luminescence, either direction, cell-based, HEK293, spliceosome inhibition project, primary screen (AID 1101); conditions: HEK293 splicing luciferase reporter, 24 h, higher = more signal, called active from +8 up or from −8 down;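 note: HEK293 cells carrying a splicing-competent luciferase reporter gene; test concentration not given here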
# [5] = target: Fibroblast growth factor 10 (Homo sapiens) (UniProt O15520); assay: compounds binding fibroblast growth factor 10 – biochemical, small-molecule microarray, 635 nm fluorescence, primary screen (AID 1102); conditions: FGF10 binding, fluorescence 635 nm, higher = more signal
# [6] = tested on: glycogen synthase kinase-3 (GSK3A per assay name; protocol says GSK3B); assay: compounds binding glycogen synthase kinase-3 – biochemical, small-molecule microarray, 635 nm fluorescence, GSK3A, primary screen (AID 1103); conditions: fluorescence 635 nm, higher = more signal; note: the record names both GSK3A and GSK3B
# [7] = target: Epidermal growth factor receptor (Homo sapiens) (UniProt P00533); assay: compounds binding epidermal growth factor receptor – biochemical, small-molecule microarray, 635 nm fluorescence, primary screen (AID 1104); conditions: EGFR binding, higher = more signal;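 note: score merges 667 nm emission intensity with spot signal to noise over triplicate slides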
# [8] = target: Follistatin-related protein 3 (Homo sapiens) (UniProt O95633); assay: compounds binding follistatin-related protein 3 – biochemical, small-molecule microarray, 635 nm fluorescence, primary screen (AID 1105); conditions: FSTL3 binding, higher = more signal;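 note: score merges emission near 667 nm and signal to noise per printed spot across three slides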
# [9] = target: Dickkopf-related protein 1 (Homo sapiens) (UniProt O94907); assay: small molecules binding DKK1 protein – biochemical, small-molecule microarray, 635 nm fluorescence scan, primary screen (AID 1106); conditions: higher = more signal;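 note: score merges emission near 667 nm with signal to noise over three replicate slides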
# [10] = tested on: Inhibin beta A chain (activin A); assay: small molecules binding activin A – biochemical, small-molecule microarray, 635 nm fluorescence scan, primary screen (AID 1107); conditions: INHBA, higher = more signal;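 note: mouse activin A protein probed at 4.33 µg/mL on printed slides; score merges bound-protein fluorescence near 667 nm with spot signal-to-noise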
# [11] = tested on: Human papillomavirus type 1a protein E7 (residues 44-93); assay: small molecules binding HPV E7 44-93 – biochemical, small-molecule microarray, residues 44-93, 635 nm fluorescence, primary screen (AID 1108); conditions: fluorescence 635 nm, higher = more signal;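 note: E7 fragment applied at 1 µg/mL in TBST for 1 h at 4 C; score combines spot fluorescence with its signal to noise ratio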
# [12] = hepatitis C replication reporter changes, two-sided – Huh7 cells, luciferase reporter, HCV replication inhibitor project, primary screen (AID 1109); conditions: Huh7 HCV replicon luciferase reporter, 48 h; higher = more signal;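 note: huh7 hepatoma cells harbouring a luciferase neomycin HCV replicon reporter; luciferase luminescence as measure of HCV replicon replication; test concentration not given here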
# [13] = target: Left-right determination factor 2 (Homo sapiens) (UniProt O00292); assay: small molecules binding LEFTY2 protein – biochemical, small-molecule microarray, 635 nm fluorescence scan, primary screen (AID 1110); conditions: higher = more signal
# [14] = target: Calmodulin-1 (Homo sapiens) (UniProt P0DP23); assay: small molecules binding calmodulin-1 with EGTA – biochemical, small-molecule microarray, Cy5-labelled CALM1, profiling panel (AID 1111); conditions: Cy5-CALM1 binding fluorescence, higher = more signal;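 note: labelled calmodulin applied in Tris saline Tween buffer holding calcium plus EGTA and DTT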
# [15] = target: Calmodulin-1 (Homo sapiens) (UniProt P0DP23); assay: small molecules binding Ca-loaded calmodulin-1 – biochemical, small-molecule microarray, Cy5-labelled CALM1, plus calcium, artefact control for SMM control-protein annotation, profiling panel (AID 1112); conditions: Cy5-CALM1 binding fluorescence, higher = more signal;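 note: score merges spot fluorescence with signal to noise from triplicate slides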
# [16] = probe aWnt5a binding to arrayed compounds – biochemical, biotinylated probe, 635/667 nm fluorescence, primary screen (AID 1113); conditions: small-molecule microarray, higher = more signal;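 note: score merges 667 nm fluorescence intensity with signal-to-noise per printed feature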
# [17] = probe aShh binding to arrayed compounds – biochemical, biotinylated probe, 635/667 nm fluorescence, primary screen (AID 1114); conditions: small-molecule microarray, higher = more signal;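 note: probe is biotin-labelled aShh protein from a stem cell growth factor screen; measures binding of labelled protein to compounds printed on the slide; score merges feature fluorescence at 667 nm with signal-to-noise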
# [18] = probe aNog binding to arrayed compounds – biochemical, biotinylated probe, 635/667 nm fluorescence, primary screen (AID 1115); conditions: small-molecule microarray, higher = more signal;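 note: probe is biotinylated aNog protein used at 0.15 µg/mL for 1 h at 4 C; z-score combines 667 nm fluorescence of each spot with its signal to noise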
# [19] = target: Torsin-1A-interacting protein 1 (Homo sapiens) (UniProt Q5JTV8); assay: compound microarray binding of lysate hLAP1 – cell lysate, small-molecule microarray, COS7 lysate, 635/667 nm fluorescence, primary screen (AID 1116); conditions: 635 nm fluorescence, higher = more signal
# [20] = target: Alpha-bungarotoxin (Bungarus multicinctus) (UniProt P60615); assay: compounds binding labelled alpha-BTX control protein – biochemical, small-molecule microarray, Alexa647 label, 635/667 nm fluorescence, artefact control for SMM control protein annotation, profiling panel (AID 1117); conditions: alpha-BTX-A647 binding fluorescence, higher = more signal
# Alpha-bungarotoxin (Bungarus multicinctus), sequence (P60615 whole entry, looked up): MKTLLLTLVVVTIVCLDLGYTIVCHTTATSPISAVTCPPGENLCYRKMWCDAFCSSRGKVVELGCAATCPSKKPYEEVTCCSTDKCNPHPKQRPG
# Dickkopf-related protein 1 (Homo sapiens), sequence (O94907 whole entry, looked up): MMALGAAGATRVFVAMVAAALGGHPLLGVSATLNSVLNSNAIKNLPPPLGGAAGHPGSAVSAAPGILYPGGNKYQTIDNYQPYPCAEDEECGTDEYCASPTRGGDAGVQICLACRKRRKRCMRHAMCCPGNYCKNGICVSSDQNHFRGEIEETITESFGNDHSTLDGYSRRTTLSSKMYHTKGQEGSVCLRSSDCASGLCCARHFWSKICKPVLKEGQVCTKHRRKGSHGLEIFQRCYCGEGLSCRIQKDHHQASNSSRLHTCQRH
# Epidermal growth factor receptor (Homo sapiens), sequence (P00533 whole entry, looked up): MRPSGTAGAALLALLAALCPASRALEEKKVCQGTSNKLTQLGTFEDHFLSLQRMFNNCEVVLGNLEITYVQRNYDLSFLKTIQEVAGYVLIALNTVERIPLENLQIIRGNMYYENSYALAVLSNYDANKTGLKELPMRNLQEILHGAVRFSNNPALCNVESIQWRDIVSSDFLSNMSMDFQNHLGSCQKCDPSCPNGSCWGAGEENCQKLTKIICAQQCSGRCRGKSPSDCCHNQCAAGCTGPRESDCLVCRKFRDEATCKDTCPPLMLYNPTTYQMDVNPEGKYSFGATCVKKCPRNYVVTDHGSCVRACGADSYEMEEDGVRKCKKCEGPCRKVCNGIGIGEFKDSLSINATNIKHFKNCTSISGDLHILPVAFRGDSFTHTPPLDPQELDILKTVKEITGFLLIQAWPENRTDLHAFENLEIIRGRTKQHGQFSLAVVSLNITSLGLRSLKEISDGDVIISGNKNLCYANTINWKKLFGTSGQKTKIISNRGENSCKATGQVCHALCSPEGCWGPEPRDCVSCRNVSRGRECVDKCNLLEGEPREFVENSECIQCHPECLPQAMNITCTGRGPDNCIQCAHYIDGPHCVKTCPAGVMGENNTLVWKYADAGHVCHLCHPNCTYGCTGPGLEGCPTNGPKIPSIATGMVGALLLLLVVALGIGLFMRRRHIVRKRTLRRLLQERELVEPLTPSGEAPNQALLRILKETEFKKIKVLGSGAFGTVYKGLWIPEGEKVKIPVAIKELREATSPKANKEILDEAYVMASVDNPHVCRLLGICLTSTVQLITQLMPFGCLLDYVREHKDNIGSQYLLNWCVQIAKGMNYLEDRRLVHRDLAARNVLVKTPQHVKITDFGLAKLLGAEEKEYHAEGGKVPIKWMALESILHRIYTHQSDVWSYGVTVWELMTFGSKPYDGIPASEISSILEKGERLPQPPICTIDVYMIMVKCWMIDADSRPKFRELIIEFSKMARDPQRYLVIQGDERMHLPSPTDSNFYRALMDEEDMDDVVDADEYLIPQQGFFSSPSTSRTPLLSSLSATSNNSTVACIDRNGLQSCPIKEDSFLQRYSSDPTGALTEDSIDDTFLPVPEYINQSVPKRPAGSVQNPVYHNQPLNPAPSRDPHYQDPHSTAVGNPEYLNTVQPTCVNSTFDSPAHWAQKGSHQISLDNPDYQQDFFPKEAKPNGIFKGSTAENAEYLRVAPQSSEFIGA
# Fibroblast growth factor 10 (Homo sapiens), sequence (O15520 whole entry, looked up): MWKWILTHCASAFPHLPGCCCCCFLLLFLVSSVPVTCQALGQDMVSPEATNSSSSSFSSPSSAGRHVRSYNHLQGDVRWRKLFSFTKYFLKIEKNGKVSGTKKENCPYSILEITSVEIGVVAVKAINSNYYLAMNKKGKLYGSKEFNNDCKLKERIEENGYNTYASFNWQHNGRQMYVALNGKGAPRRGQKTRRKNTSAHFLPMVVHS
# Follistatin-related protein 3 (Homo sapiens), sequence (O95633 whole entry, looked up): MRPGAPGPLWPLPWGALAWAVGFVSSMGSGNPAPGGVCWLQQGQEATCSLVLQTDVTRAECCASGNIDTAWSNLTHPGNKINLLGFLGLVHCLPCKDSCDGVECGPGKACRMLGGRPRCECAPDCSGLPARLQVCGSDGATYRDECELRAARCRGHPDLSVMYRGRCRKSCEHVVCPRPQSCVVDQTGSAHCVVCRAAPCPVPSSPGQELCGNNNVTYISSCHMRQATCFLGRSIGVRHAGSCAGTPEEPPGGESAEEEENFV
# Torsin-1A-interacting protein 1 (Homo sapiens), sequence (Q5JTV8 whole entry, looked up): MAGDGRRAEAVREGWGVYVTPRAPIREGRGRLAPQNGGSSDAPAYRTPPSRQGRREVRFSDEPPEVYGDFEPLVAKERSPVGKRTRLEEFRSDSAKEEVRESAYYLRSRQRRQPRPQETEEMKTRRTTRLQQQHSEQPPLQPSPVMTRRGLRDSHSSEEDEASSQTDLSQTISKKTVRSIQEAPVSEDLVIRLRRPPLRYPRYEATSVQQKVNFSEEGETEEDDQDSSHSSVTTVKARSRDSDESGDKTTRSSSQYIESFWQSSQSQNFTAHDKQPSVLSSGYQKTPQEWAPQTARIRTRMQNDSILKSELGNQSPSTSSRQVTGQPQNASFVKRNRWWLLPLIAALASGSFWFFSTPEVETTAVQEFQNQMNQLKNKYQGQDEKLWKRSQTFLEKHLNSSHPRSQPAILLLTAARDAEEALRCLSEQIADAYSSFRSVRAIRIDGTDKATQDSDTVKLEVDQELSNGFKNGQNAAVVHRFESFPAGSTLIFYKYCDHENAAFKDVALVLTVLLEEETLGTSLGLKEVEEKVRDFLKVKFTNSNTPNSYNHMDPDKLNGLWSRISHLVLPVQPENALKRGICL
# Left-right determination factor 2 (Homo sapiens), sequence (O00292 whole entry, looked up): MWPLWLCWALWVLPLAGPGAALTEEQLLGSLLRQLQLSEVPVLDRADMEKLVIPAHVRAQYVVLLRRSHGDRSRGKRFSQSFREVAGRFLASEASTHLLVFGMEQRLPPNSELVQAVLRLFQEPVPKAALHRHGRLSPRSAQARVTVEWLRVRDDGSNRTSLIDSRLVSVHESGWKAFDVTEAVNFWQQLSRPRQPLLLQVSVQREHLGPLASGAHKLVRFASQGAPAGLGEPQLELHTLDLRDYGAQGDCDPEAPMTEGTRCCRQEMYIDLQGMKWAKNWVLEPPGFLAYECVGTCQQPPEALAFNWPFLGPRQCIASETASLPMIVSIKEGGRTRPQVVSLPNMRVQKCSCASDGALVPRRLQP
Compound,composite z-score [1],composite z-score [2],composite z-score [3],z-score [4],composite z-score [5],composite z-score [6],composite z-score [7],composite z-score [8],composite z-score [9],composite z-score [10],composite z-score [11],z-score [12],composite z-score [13],composite z-score [14],composite z-score [15],composite z-score [16],composite z-score [17],composite z-score [18],composite z-score [19],composite z-score [20]
CCCC[C@@H]1CN2[C@H](c3ccc(Br)cc3)[C@@H](C)CC[C@H]2C(=O)O1,0.186 and 0.254,-0.385 and -0.192,-0.492 and -0.707,-0.475 (inactive) and 0.405 (inactive),0.124 and 0.115,0.0093 and -0.0119,0.283 and 0.308,-0.427 and -0.351,0.407 and -0.117,0.574 and 0.485,-0.519 and 0.166,-0.403 and -0.983,0.189 and 0.327,-0.254 and -0.255,-0.329 and -0.334,-0.232 and -0.104,-0.273 and -0.138,0.153 and 0.0051,0.0737 and 0.259,0.412 and 0.575
C[C@@H](c1ccccc1)N1C(=O)[C@H]2[C@H]3[C@H](O)[C@H](O)CC(=O)[C@@H]3CC[C@H]2C1=O,0.11,-0.152,-0.706,-1.26 (inactive),0.685,0.59,0.43,0.599,0.943,-0.838,0.189,0.265,0.574,0.377,-0.241,-0.119,0.163,-0.387,0.49,-0.0104
CC(C)OC(=O)C=C1C[C@@H](c2cccc(C(F)(F)F)c2)O[C@@H](c2cccc(C(F)(F)F)c2)O1,0.937 and 1.55,0.326 and -0.186,0.605 and -0.185,1.12 (inactive) and -1.24 (inactive),-0.135 and -0.527,0.335 and 0.267,-1.14 and -1.45,-0.815 and -1.39,-0.49 and -0.776,-0.347 and -0.587,1.34 and 0.979,-1.55 and -2.35,-0.906 and -0.656,1.21 and 0.297,0.831 and 0.224,0.0433 and -0.218,0.04 and -0.162,0.509 and 0.655,1.03 and 0.0622,0.613 and 0.269
CC(C)CCN1CCc2nc(-c3ccccc3)c3c(c2C1)CO[C@@H](C)C3,-0.0208,0.233,-0.148,0.109 (inactive),0.476,0.77,0.516,0.579,0.689,0.55,1.35,-0.952,0.457,-0.083,-0.399,-0.0944,-0.138,-0.036,0.565,0.416
CC(C)[Si]1(C(C)C)OCc2cc(C3CC3)nc(CCc3ccccc3)c21,-0.534 and -0.371,0.0295 and -0.146,0.221 and -0.262,-0.383 (inactive) and 0.693 (inactive),-0.348 and 0.0251,-0.897 and 0.178,0.105 and 0.15,-0.238 and 0.195,-0.293 and 0.135,0.768 and 0.242,-0.789 and 0.192,-0.745 and -0.958,0.045 and 0.273,0.154 and -0.425,-0.253 and -0.002,-0.15 and -0.0512,-0.181 and -0.221,0.0732 and -0.0554,-0.527 and 0.362,0.0536 and -0.448
